Sampled rows, rich in hits. Any-hit rate of the full collection: about 19%.
TDP1 inh: TDP1 (human) enzyme inhibition. Q9NUW8. recombinant TDP1, AlphaScreen DNA substrate cleavage. Potency, µM (doses to about 130 µM), for inactives: at the top dose activity change, negative = inhibition, usual class: inhibitors. hit rate 0.28% among 350,000. AID 485290; note: nearly all actives have a fitted effect of over 40% in size
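Enzyme-compound mixtures sat 15 min at room temperature, followed by a 5 min reaction with 15 nM final substrate and 10 min with AlphaScreen beads. Recombinant human Tdp1 was used at 1 nM final.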
Gal4-VP16 FLuc: counter-screen for ROR gamma inhibitors: Gal4-VP16 reporter | Drosophila S2 Gal4-VP16 UAS-luciferase, luminescence, 20 h | Potency, µM (top dose mostly 53.6 µM), for inactives: top-dose activity, negative = inhibition, usual class: inhibitors | hit rate 3.5% among 310,000 | AID 2546;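 note: Gal4-VP16 expression switched on by copper sulfate through the metallothionein promoter; nearly all actives have a fitted effect of over 50% in size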
DT40 TDP1 CPT: growth inhibition of DT40 Tdp1-/-;hTDP1 cells with camptothecin (screen for TDP1 inhibitors). chicken DT40 Tdp1-/-;hTDP1 cells + 20 nM CPT, ATP luminescence, 48 h. hit rate 12% among 420,000. Potency, µM (highest dose often 46.2 µM), for the others: top-dose activity change, negative = growth inhibition, actives largely listed as inhibitors; note: nearly all actives have a fitted effect of over 55% in size
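Cell growth measured by CellTiter-Glo luminescence after a minimum 48 h, 37 C compound exposure with 20 nM CPT in Tdp1-knockout DT40 cells stably expressing hTDP1, seeded 400/well; qHTS titration format.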
TDP1 cell noCPT: qHTS for Inhibitors of human tyrosyl-DNA phosphodiesterase 1 (TDP1): qHTS in cells in absence of CPT | Potency, µM (series often up to 46.2 µM), without a hit: at the highest dose activity change, negative = growth inhibition, actives largely listed as inhibitors | AID 686978, 2013 | DT40 Tdp1-/- hTDP1 cells, no CPT, ATP luminescence, 48 h | hit rate 15% among 420,000; note: nearly all actives have a fitted effect of over 55% in size
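Luminescent ATP content (CellTiter-Glo) served as the growth readout. Knockout chicken DT40 cells expressing human TDP1 were exposed to compounds without camptothecin for a minimum 48 hr at 37 °C.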
RORgamma inh: inhibitors of mouse ROR gamma transcriptional activity. P51450. Drosophila S2 Gal4-RORgamma UAS-luciferase reporter, 20 h. Potency, µM (doses to about 53.6 µM), without a hit: at the highest dose activity change, negative = inhibition, usual class: inhibitors. hit rate 5.4% among 310,000; note: nearly all actives have a fitted effect of over 60% in size
Target sequence (P51450 whole entry, looked up, the tested form may be a part): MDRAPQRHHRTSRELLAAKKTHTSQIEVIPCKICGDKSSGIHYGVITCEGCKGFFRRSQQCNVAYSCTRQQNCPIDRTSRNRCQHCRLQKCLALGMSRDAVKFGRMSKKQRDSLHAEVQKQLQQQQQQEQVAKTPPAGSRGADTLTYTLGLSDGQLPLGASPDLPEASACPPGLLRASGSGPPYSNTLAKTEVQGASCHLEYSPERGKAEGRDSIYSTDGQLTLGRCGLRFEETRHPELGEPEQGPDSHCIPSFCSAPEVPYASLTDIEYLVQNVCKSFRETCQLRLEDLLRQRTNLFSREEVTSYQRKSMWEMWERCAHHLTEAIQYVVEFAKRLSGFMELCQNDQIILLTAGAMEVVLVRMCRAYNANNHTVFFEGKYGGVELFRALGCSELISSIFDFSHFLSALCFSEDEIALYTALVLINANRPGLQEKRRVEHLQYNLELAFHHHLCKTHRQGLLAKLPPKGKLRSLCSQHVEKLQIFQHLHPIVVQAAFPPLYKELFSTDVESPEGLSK
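Drosophila Schneider cells stably carrying a metallothionein-driven Gal4 DBD–ROR gamma fusion and a UAS-Photinus luciferase reporter were exposed to compound for 1 hr, then induced with copper sulfate (700 uM final) for 20 hr at ambient temperature before luminescence reading.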
* = called active by the depositor; u = inconclusive; x = no result given; [ ] = another dose, or the depositor's remark. Calls come from the whole dose curve; as a rule, active = well fitted curve in the direction sought with a large enough effect; inconclusive = small, poorly fitted or top-dose-only effect, or another doubt; inactive = no such curve, though single readings can be large; an effect the other way counts as inactive or inconclusive. % is set by controls: 0 for no effect and ±100 for the full control effect; potency is the fitted concentration of half-maximal effect.

SMILES	TDP1 inh	Gal4-VP16 FLuc	DT40 TDP1 CPT	TDP1 cell noCPT	RORgamma inh
O=C(N/N=C/c1ccc(Cl)cc1Cl)c1ccncc1	1.9%	-13.7%	14.6%	0.2%	-27.0%
Cc1nnc(Nc2ccccn2)c2ccccc12	4.2%	6.3%	-14.9%	-21.6%	u
O=C(O)C1(Nc2ccccc2)CCCC1	x	x	6.3%	1.2%	x
COc1ccc(C(C(=O)NC2CCCCC2)N(C(=O)c2sc(C)nc2C)c2ccccc2)cc1 (stereo not given)	2.7%	u	8.9%	-24.3%	4.9%
CC(C)CN1C(=O)C(=O)N(CC(=O)NCCCc2ccccc2)C1=O	x	x	-14.4%	-18.5%	x
COc1cccc(NC(=O)C(OC(=O)c2ccc([N+](=O)[O-])o2)c2ccccc2)c1 (stereo not given)	6.7%	-28.4%	-5.0%	5.3%	14.1µM*
COc1ccc(N2CC(C(=O)NCc3cccnc3)CC2=O)cc1 (stereo not given)	-5.1%	-8.0%	1.5%	-6.1%	-6.3%
O=C(Nc1ccc(F)cc1F)N1CCN(C(=O)c2ccco2)CC1	3.9%	x	8.6%	3.8%	x
CCCCOC(=O)c1ccc(NC(=O)CSc2nc3c(c(=O)[nH]2)CCCC3)cc1	2.9%	x	u	13µM*	x
Cc1n[nH]c(C)c1S(=O)(=O)N1CCc2ccccc21	1.0%	8.7%	-12.7%	-11.7%	38.8%
CC(=O)c1ccc(Nc2ccc([N+](=O)[O-])c3nonc23)cc1	x	u	u	23.1µM*	11.8%[1.91 µM]
CCC(=O)Nc1ccc2c(c1)ncn2CCc1ccccc1	x	-4.8%	-10.8%	9.1%	24.3%
Brc1ccc(CNc2ccc3ncccc3c2)cc1	x	7.08µM*	20.6µM*	11.6µM*	u
N#CC1=C(N)N2C(=C(C#N)C13CCCC3)Nc1ccccc12	2.4%	-5.8%	-26.3%	u	37.0%
O=C(CNC(=O)c1ccc(Br)o1)NCc1ccccc1	4.8%	-5.6%	-23.7%	-1.4%	1.5%
CCN1CCN(c2ccc(NC(=O)c3ccc([N+](=O)[O-])o3)cc2Cl)CC1	2.6%	3.5%[10 µM]	0.581µM*	0.517µM*	-33.2%
COc1ccc(/C=C/c2cc(C(=O)O)c3ccccc3n2)cc1	-1.3%	1.41µM*	10.3µM*	14.6µM*	1.12µM*
O=C1Cc2ccccc2C(c2ccc(Cl)cc2)N1 (stereo not given)	2.6%	3.3%	u	u	1.5%
CCNC(C(=O)c1c[nH]c2c(CC)cccc12)c1ccccc1 (stereo not given)	3.9%	-0.3%	u	u	6.7%
COc1ccc(-c2cc3nc(C)cc(N4CC(C)CC(C)C4)n3n2)cc1 (stereo not given)	2.4%	u	u	18.4µM*	u
CCOC(=O)c1ccc(NC(=O)Cn2nc(SC)c(S(=O)(=O)c3ccc(Cl)cc3)c2N)cc1	3.6%	x	u	20.6µM*	x
O=C(O)COc1ccc2c(c1)OCCO2	-1.0%	-9.7%	-12.3%	-26.1%	1.8%
CCc1nc2ccccc2c(C(=O)OCC(=O)NCc2ccco2)c1C	2.1%	4.0%	u	u	-40.1%
COc1ccc2nc(NC(=O)C3CCCN(S(=O)(=O)c4cccc5nonc45)C3)sc2c1 (stereo not given)	9.8%	-3.9%	u	u	u
COCCCN(C(=S)Nc1ccc(OC)cc1)C(C)c1ccncc1 (stereo not given)	-1.1%	-2.4%	12.3%	-21.7%	-10.6%
SMILES	TDP1 inh	Gal4-VP16 FLuc	DT40 TDP1 CPT	TDP1 cell noCPT	RORgamma inh
CCC[C@@H](CNC)NC[C@H](Cc1ccccc1)NCCCCc1ccccc1	x	0.6%	9.2µM*	11.6µM*	-34.3%
CCCN1CCC(NCc2cn(C)nc2-c2ccc(Oc3ccccc3)cc2)CC1	1.4%	u	5.17µM*	4.61µM*	u
CC(=O)Nc1ccc2nc(NC(=O)CS(=O)(=O)c3ccc(C)cc3)sc2c1	2.6%	x	-25.4%	u	x
O=C(C1=C[C@H](C2CC2)C[C@H](OCc2ccc(CO)cc2)O1)N1CCN(Cc2ccc3c(c2)OCO3)CC1	2.6%	-5.3%	u	u	u
CCOc1cc(CNc2ccc(O)cc2)cc(Cl)c1OCc1ccccc1	4.2%	x	20.6µM*	16.4µM*	x
OC(CN1CCN(c2ccc(C(F)(F)F)cn2)CC1)c1ccccc1 (stereo not given)	x	0.2%	-11.6%	u	22.2%
Fc1ccc(N2CCN(Cc3c[nH]c4ccccc34)CC2)cc1	x	6.0%	x	x	-16.5%
CCc1ccccc1NC(=O)Nc1ccc2snnc2c1	-7.6%	x	18.4µM*	20.6µM*	x
C[C@@]12CCC(O)C[C@H]1CCc1ccccc12 (stereo not given in full)	14.8%[56.1 µM]	-0.4%	7.1%	-14.9%	16.8%
CCCCOC(=O)c1ccc(NC(=O)c2cc(=O)c3ccccc3o2)cc1	7.4%	x	u	u	x
CN(CCOc1ccccc1)CCOc1ccccc1	4.3%	-7.9%	7.7%	-17.7%	-14.1%
CO[C@H]1/C=C/O[C@@]2(C)Oc3c(C)c(O)c4c(O)c(c5c(c4c3C2=O)NC2(CCN(CC(C)C)CC2)N=5)=NC(=O)/C(C)=C\C=C\[C@H](C)[C@H](O)[C@@H](C)[C@@H](O)[C@@H](C)[C@H](OC(C)=O)[C@@H]1C	20.6%	-16.9%	u	20.6µM*	5.4%
COc1ccc(C(C(=O)NC2CCCC2)N(C(=O)c2snc(-c3ccc(F)cc3)c2N)c2ccc(F)cc2)cc1 (stereo not given)	3.8%	-8.7%	9.2µM*	14.6µM*	-1.0%
COc1cc(/C=C2\NC(=O)NC2=O)cc(Br)c1OC	x	-1.5%	-1.3%	5.0%	10.9%
O=C(CSc1ccc(Cl)cc1)Nc1ccc(N2CCN(C(=O)c3ccco3)CC2)cc1	4.5%	-20.1%	u	23.1µM*	-88.0%
O=S(=O)(NCC1CCN(c2ccc(S(=O)(=O)N3CCOCC3)cc2)CC1)c1ccc(F)cc1	2.9%	u	23.1µM*	20.6µM*	u
Cn1c(SCC(=O)Nc2ccc3nc(SCC(=O)N4CCCC4)sc3c2)nnc1-c1ccc(N)cc1	35.5µM*	5.1%	u	u	31.1%
COc1cccc2c(Nc3ccccc3C)cc(C)nc12	5.4%	-7.3%	18.4µM*	13µM*	-22.7%
COCCn1c(=NC(=O)CCS(=O)(=O)c2ccccc2)sc2ccccc21	x	x	20.6µM*	16.4µM*	x
Cc1ccc(C2c3c(-c4cc(C)ccc4O)n[nH]c3C(=O)N2Cc2ccco2)cc1 (stereo not given)	12.3%	x	23.1µM*	u	x
CCc1c(C)nc2cc(-c3ccc(OC)c(OC)c3)nn2c1NCC1CC1	-5.6%	4.47µM*	13µM*	16.4µM*	11.2µM*

Bioassay records: PubChem, National Center for Advancing Translational Sciences (NCATS)
